# Source: PubChem BioAssay (NCATS)
# Records with an inconclusive call do not appear. Entries that show only a call come without a potency. Activity calls are given as the source filed them. Unless noted, the call rests on the fitted dose curve; in most records, active means well fitted inhibition curve with a large enough effect; inconclusive means small, poorly fitted or top-dose-only effect; inactive means no such curve, though single readings can be large or run the other way.
# Key:
# [1] = Primary qHTS for small molecule stabilizers of the endoplasmic reticulum resident proteome: Secreted ER Calcium Modulated Protein (SERCaMP) assay (AID 1508630)
# In short: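 GLuc-SERCaMP-expressing SH-SY5Y cells, pretreated 16 h with compound, are challenged with thapsigargin to empty ER calcium stores; after 4 h, coelenterazine is added directly to the medium and luminescence is imaged.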
# Papain (Carica papaya) = Papain (Carica papaya) (UniProt P00784); experiment: Primary qHTS assay for inhibitors of the protease papain (AID 1645873);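 further: papain turnover of Z-FR-AMC read as the AMC fluorescence gain over 10 min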; further: potency means the concentration at half of the fitted maximal effect
# Chain of Papain (Carica papaya) (P00784 whole entry, looked up): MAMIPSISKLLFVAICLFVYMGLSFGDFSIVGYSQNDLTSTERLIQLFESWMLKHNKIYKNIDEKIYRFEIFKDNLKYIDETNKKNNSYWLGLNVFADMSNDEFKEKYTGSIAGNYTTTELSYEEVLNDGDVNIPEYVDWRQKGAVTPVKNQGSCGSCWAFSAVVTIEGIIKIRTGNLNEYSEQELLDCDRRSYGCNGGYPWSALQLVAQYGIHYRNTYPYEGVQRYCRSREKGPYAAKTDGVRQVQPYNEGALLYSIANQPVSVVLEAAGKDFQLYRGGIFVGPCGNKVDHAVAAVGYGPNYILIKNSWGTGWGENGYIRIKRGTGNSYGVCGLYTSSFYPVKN
# [2] = Counterscreen qHTS for small molecule stabilizers of the endoplasmic reticulum resident proteome: GLuc-NoTag assay (AID 1508627); further: potency means the concentration at half of the fitted maximal effect
# In short: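 SH-SY5Y cells stably expressing constitutively secreted GLuc without SERCaMP tag, exposed to compound for 19 hr, then to 100 nM thapsigargin for 4 hr at 37C. Medium luciferase was read by coelenterazine luminescence without lysis.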
# [3] = molecular target: Catechol O-methyltransferase (Homo sapiens) (UniProt P21964); experiment: Confirmatory Screen for Target Class Profiling of Small Molecule Inhibitors of Methyltransferases (AID 1745852; calls by dose curve; further: potency means the concentration at half of the fitted maximal effect); settings: MTase-Glo luminescence, SAH detection, recombinant enzyme; measured here: COMT max response; stronger effect = lower value
# Chain of Catechol O-methyltransferase (Homo sapiens) (P21964 whole entry, looked up): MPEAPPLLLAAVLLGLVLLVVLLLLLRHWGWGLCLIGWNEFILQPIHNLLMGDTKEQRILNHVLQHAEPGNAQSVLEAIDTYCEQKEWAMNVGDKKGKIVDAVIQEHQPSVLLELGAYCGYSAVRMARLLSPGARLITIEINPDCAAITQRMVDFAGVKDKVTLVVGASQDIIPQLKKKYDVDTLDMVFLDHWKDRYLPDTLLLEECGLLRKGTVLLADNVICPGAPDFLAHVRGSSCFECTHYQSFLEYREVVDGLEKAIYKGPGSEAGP
# [4] = molecular target: Guanidinoacetate N-methyltransferase (Homo sapiens) (UniProt Q14353); experiment: as above; settings: MTase-Glo luminescence, SAH detection, recombinant enzyme; activity change, negative = inhibition: at 57.3 µM (top of the series)
# [5] = molecular target: Nicotinamide N-methyltransferase (Homo sapiens) (UniProt P40261); experiment: as above; settings: MTase-Glo luminescence, SAH detection, recombinant enzyme; measured here: NNMT max response; stronger effect = lower value
# Chain of Nicotinamide N-methyltransferase (Homo sapiens) (P40261 whole entry, looked up): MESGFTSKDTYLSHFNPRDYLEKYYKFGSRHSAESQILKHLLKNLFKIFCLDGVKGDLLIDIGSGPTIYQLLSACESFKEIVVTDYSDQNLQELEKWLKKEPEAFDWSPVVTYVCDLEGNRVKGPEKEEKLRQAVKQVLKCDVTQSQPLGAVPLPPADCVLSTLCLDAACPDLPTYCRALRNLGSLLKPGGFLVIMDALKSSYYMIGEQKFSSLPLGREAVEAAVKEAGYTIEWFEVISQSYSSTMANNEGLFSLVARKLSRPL
# [6] = molecular target: Phenylethanolamine N-methyltransferase (Homo sapiens) (UniProt P11086); experiment: as above; settings: MTase-Glo luminescence, SAH detection, recombinant enzyme; measured here: PNMT max response; stronger effect = lower value
# Chain of Phenylethanolamine N-methyltransferase (Homo sapiens) (P11086 whole entry, looked up): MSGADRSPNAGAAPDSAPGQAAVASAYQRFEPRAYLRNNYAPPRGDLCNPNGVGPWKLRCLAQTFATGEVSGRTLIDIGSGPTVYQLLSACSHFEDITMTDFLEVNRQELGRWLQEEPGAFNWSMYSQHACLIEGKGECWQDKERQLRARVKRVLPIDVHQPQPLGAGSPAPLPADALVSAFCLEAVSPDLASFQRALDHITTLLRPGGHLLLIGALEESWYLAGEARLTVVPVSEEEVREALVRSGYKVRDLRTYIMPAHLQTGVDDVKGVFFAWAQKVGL
structure (smiles),measurement,setting,value
O=c1oc(Cl)c(Cl)c2ccccc12,Potency,[1],inactive
same,Potency,Papain (Carica papaya),inactive
COc1ccc(NC(=O)c2ccc(-c3ccc(-c4noc(C)n4)cc3C)cc2)cc1N1CCN(C)CC1,Potency,[1],inactive
same,Potency,Papain (Carica papaya),inactive
CC(=O)[C@H]1CCC2C3CC=C4C[C@@H](OS(=O)(=O)O)CC[C@]4(C)C3CC[C@@]21C (some centres undefined),Potency,[1],inactive
same,Potency,Papain (Carica papaya),28.2 µM (active)
N#Cc1cc2nc(O)c(O)nc2cc1[N+](=O)[O-],Potency,[1],inactive
C=C(C)C1CC=C(C(=O)O)CC1 (centres undefined),Potency,[1],inactive
same,Potency,Papain (Carica papaya),inactive
NCCCNCCCCNCCCN,Potency,[1],inactive
same,Potency,Papain (Carica papaya),inactive
N[C@H]1CONC1=O,Potency,[1],inactive
same,Potency,Papain (Carica papaya),inactive
O=C(O)C1=CCCNC1,Potency,[1],inactive
same,Potency,Papain (Carica papaya),inactive
N#C/C(=C\c1ccc(O)c(O)c1)C(=O)NCCCNC(=O)/C(C#N)=C/c1ccc(O)c(O)c1,Potency,[2],20 µM (active)
same,Potency,Papain (Carica papaya),22.4 µM (active)
same,activity,[3],-50.9%
same,Potency,[4],4.85 µM (active)
same,activity,[5],-44.4%
same,activity,[6],-72.8%
O=c1ccc2c(OCCCCc3ccccc3)c3ccoc3cc2o1,Potency,[1],inactive
same,Potency,Papain (Carica papaya),inactive
CO/N=C(\C(=O)N[C@@H]1C(=O)N2C(C(=O)O)=C(CSc3nc(=O)c(O)nn3C)CSC12)c1csc(N)n1 (some centres undefined),Potency,[1],inactive
CC(C)(C)c1ccc(/C=C/C(=O)Nc2ccc3c(c2)OCCO3)cc1,Potency,[1],inactive
same,Potency,Papain (Carica papaya),inactive
NC1(C(=O)O)CCc2cc(C(=O)O)ccc21 (centres undefined),Potency,[1],inactive
same,Potency,Papain (Carica papaya),inactive
CNc1cc(NS(=O)(=O)c2ccc(N)cc2)nc(NC)n1,Potency,[1],inactive
same,Potency,Papain (Carica papaya),inactive
N[C@@H](CS(=O)O)C(=O)O,Potency,[1],inactive
same,Potency,Papain (Carica papaya),inactive
NCC(O)(CS(=O)(=O)O)c1ccc(Cl)cc1 (centres undefined),Potency,[1],inactive
same,Potency,Papain (Carica papaya),inactive
NCC(O)c1ccc(O)c(O)c1 (centres undefined),Potency,[1],inactive
COc1ccc2c(c1)c(CC(=O)O)c(C)n2Cc1ccc(Cl)cc1,Potency,[1],inactive
same,Potency,Papain (Carica papaya),inactive
NC1C=CC=C(C(=O)O)C1 (centres undefined),Potency,[1],inactive
same,Potency,Papain (Carica papaya),inactive
O=C(O)/C(=C/c1c(C(=O)O)[nH]c2cc(Cl)cc(Cl)c12)c1ccccc1,Potency,[1],inactive
O=c1[nH]c(=O)c2nc3ccccc3nc2[nH]1,Potency,[1],inactive
same,Potency,Papain (Carica papaya),inactive
C[C@H](O)C(=O)C1=Nc2c(nc(N)[nH]c2=O)NC1,Potency,[1],inactive
same,Potency,Papain (Carica papaya),28.2 µM (active)
